An excerpt weighted towards active compounds, which were near 1.3% of everything screened.
AI-2 QS modul: Vibrio harveyi AI-2 quorum sensing modulators, primary screen, JMH597 strain, luminescence/OD600 ratio. Vibrio harveyi JMH597 AI-2 luminescence/OD600 ratio, 9 h; hits give low values; strain lacks LuxN and CqsS sensors; 0 = neutral-control median. activity change, % at 7.5 µM. actives 0.4% (n = 300,000); in the data active = activity change below about -75%, passing the limit was not always enough; inconclusive = no clear call, values can overlap the other calls;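 also: luminescence divided by OD600 gain over 9 h not by final OD600 alone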
Rce1 inhib: yeast Rce1p protease inhibitors, primary screen, biochemical, fluorescence, cell-free homogeneous; CAAX prenyl protease 2 (Saccharomyces cerevisiae (strain ATCC 204508 / S288c)), Q03530; yeast membranes, quenched prenylated peptide cleavage fluorescence; calls only; actives 0.27% (n = 290,000);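 active = fall in fluorescence gain of 50% or more versus controls, with final raw signal at or below 3038400; inconclusive = same 50% fall but final raw signal above 3038400; inactive = fall in fluorescence gain under 50%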;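 also: plate controls were neutral control wells for no effect and wells lacking membranes for full effect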
Target sequence (Q03530 whole entry, looked up): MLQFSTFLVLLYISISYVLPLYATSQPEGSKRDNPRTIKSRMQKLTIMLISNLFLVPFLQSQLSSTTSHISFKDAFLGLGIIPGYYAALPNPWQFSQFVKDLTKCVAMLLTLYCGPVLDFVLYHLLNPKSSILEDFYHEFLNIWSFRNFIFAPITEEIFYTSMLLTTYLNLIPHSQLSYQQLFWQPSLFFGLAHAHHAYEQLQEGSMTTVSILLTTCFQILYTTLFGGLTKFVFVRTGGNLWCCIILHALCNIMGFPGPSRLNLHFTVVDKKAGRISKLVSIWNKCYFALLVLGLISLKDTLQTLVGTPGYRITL
HIF activator: HIF pathway transcriptional activators, primary screen, cell-based, U2OS HRE-luciferase, luminescence. U2OS HRE-luciferase reporter; normalized: DMSO 0%, desferrioxamine 100%. activation, % at 7.5 µM (by protocol). actives 0.32% (n = 300,000). AID 1910, 2009;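 active = mean activation of at least 10% of the iron chelator positive control signal, with at least half of replicates also reaching 10%; inconclusive = mean and replicate majority disagree about reaching 10%; inactive = mean and most replicates under 10%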
PGC1a acetyl inh: inhibitors of PGC1a acetylation signal, primary screen, cell-based, U2OS, AlphaScreen, inhibitor mode. AlphaScreen anti-acetyl-lysine; with virally co-expressed GCN5 acetyltransferase. actives 0.17% (n = 350,000). inhibition, % at 15.6 µM;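 active = every replicate shows inhibition of at least 40%; inconclusive = mean inhibition at least 40% but some replicate below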;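 also: 0% = neutral control wells and 100% = positive control wells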
Statin myotox sup: suppressors of statin myotoxicity in C2C12 myotubes, primary screen, cell-based, single point, plate reader. C2C12 myotubes + simvastatin, ATP luminescence, 48 h; scaled: DMSO 0, geranylgeraniol control 100. rescue of ATP level, % at 7.49 µM. actives 0.78% (n = 330,000). AID 602340, 2012;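 active = mean ATP rescue above about 67%, or every replicate alone reaching that limit, limit read from the data, passing the limit was not always enough; inconclusive = no clear call, values can overlap the other calls; inactive = mean under the limit and some replicate under it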;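 also: myotubes were challenged with 10 µM simvastatin during compound exposure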
Numbers without * were called inactive; i = inactive; ? = inconclusive; nt = no result given; + = active, no number.

SMILES	AI-2 QS modul	Rce1 inhib	HIF activator	PGC1a acetyl inh	Statin myotox sup
O=C(NNC(=O)C1CCCO1)c1ccccc1Cl (configuration not stated)	29.4	i	-0.2	-14.0	-1.8
COc1ccccc1-n1c(-c2ccccc2)c[nH]c1=S	32.7	+	5.4	9.0	nt
CCOC(=O)N1CCN(c2c(N3CCN(c4cc(C)ccc4C)CC3)c(=O)c2=O)CC1	-6.9	i	-0.2	4.8	101.8*
CCNC(=O)Cn1cc(C#N)c2ccccc21	19.0	i	0.4	9.2	92.6*
C[C@@H]1CN([C@@H](C)CO)C(=O)c2cc(/C=C/c3ccccc3)cnc2O[C@@H]1CN(C)C(=O)C1CC1	nt	nt	nt	4.0	19.3
CO[C@@H]1CN(C)C(=O)c2cc(NC(=O)NC(C)C)ccc2OC[C@@H](C)N(C(=O)C2CCC2)C[C@@H]1C	nt	nt	nt	0.4	9.2
CCOC(=O)CN1C(=N)N(c2nc(NC(C)C)nc(NC(C)C)n2)CC1=O	12.7	i	11.5*	2.1	-1.1
C[C@H](CO)N1C[C@H](C)[C@@H](CN(C)Cc2ccc(C(=O)Nc3ccccc3N)cc2)Oc2c(NS(=O)(=O)c3cn(C)cn3)cccc2C1=O	nt	nt	nt	-0.9	nt
Cc1ccc(-c2nnc(CSc3nnc(COc4cccc5ccccc45)n3-c3ccccc3)o2)cc1	24.2	i	-0.2	-5.8	136.1*
C=CCNC(=O)C(C#N)c1nc2ccccc2nc1N1CCCCCC1 (configuration not stated)	35.7	i	-0.2	-3.7	85.7*
O=c1[nH]c(CSc2ccccn2)nc2ccccc12	8.6	nt	2.0	nt	nt
COc1ccccc1N1CCN(Cc2nc3ccsc3c(=O)[nH]2)CC1	2.0	i	-0.1	4.2	126.2*
C[C@@H]1CN([C@H](C)CO)C(=O)c2cc(C#CC3CC3)cnc2O[C@@H]1CN(C)C(=O)Nc1ccc(F)cc1	nt	nt	nt	6.2	nt
COCC(=O)Nc1ccc2c(c1)C(=O)N(C)[C@@H]1CC[C@@H](CC(=O)NCc3ccccc3)O[C@@H]1CO2	nt	nt	nt	-2.9	-10.2
Cc1ccc(CNC(=O)CNS(=O)(=O)c2cccc3nsnc23)cc1	-70.7	i	0.0	-1.1	101.0*
COc1ccc(/C=N/NC(=O)c2[nH]c3ccc(C)cc3c2-c2ccccc2)c(C(=O)O)c1OC	10.5	+	1.4	nt	-1.0
C[C@@H]1CN([C@H](C)CO)C(=O)Cc2cc(NC(=O)C3CC3)ccc2O[C@@H]1CN(C)S(C)(=O)=O	nt	nt	nt	nt	3.7
CCN(CC)CCNC(=O)c1ccc2c(c1NCCO)C(=O)c1ccccc1C2=O	9.1	i	0.3	91.6*	nt
COc1ccccc1/C=C/CN1CCC(n2nccc2NC(=O)CCc2ccccc2)CC1	18.7	i	-0.8	nt	39.7
C[C@H]1CN([C@@H](C)CO)C(=O)c2cc(NC(=O)Cc3cn(C)c4ccccc34)ccc2O[C@@H]1CN(C)Cc1ccc(C(F)(F)F)cc1	nt	nt	nt	0.7	83.0*
CC1=C(C(=O)OCc2ccc3c(c2)OCO3)C(c2ccccc2)NC(=O)N1 (configuration not stated)	12.6	i	3.7	55.5*	-2.1
CCCCC(=O)NC(c1cccs1)c1cc(Cl)c2cccnc2c1O (configuration not stated)	?	i	34.3*	-11.6	nt
CCOC(=O)/C(=N\Nc1cccc(C(F)(F)F)c1)N(CCOC)CCOC	11.1	i	0.1	nt	nt
CCC(C)(NC(=O)c1ccccn1)C(=O)NC1CCCC1 (configuration not stated)	14.4	i	-0.5	-2.9	nt
Cc1cc(C)nc(/N=C2\NC(=O)CC(C(=O)O)N2c2ccc(Cl)cc2)n1 (configuration not stated)	10.1	i	-0.1	1.3	70.4*
SMILES	AI-2 QS modul	Rce1 inhib	HIF activator	PGC1a acetyl inh	Statin myotox sup
COC(C/C=C/[C@H](O)[C@@H](C)OCc1ccccc1)OC	0.8	+	1.1	nt	-0.8
CN(C)C(=O)c1cccc(-c2ccc([C@H]3[C@@H](CO)N4C(=O)CN(C(=O)Cc5ccccc5)C[C@@H]34)cc2)c1	nt	nt	nt	6.4	nt
CCOC(=O)C1=C(C)NC(C)=C(C(=O)OCC)C1C(=O)OCC(=O)N(C)C1CCS(=O)(=O)C1 (configuration not stated)	-4.7	i	12.9*	2.3	nt
O=C(NCCCN1CCOCC1)c1cc(-c2ccccc2)on1	15.9	i	28.1*	3.2	-8.9
O=C(Nc1nc(NC(=O)c2ccco2)n(-c2ccccc2)n1)c1ccccc1	53.7	i	12.0*	17.7	94.2*
O=C1C[C@@H]2c3c(cccc3CN1Cc1ccccc1Cl)C[C@@H](O)[C@H]2O	nt	nt	nt	16.1	19.5
CN(c1ccccc1C(=O)Nc1cccc(Cl)c1Cl)S(C)(=O)=O	14.5	i	-0.3	5.1	7.8
C=CCn1c(-c2ccccc2)c[nH]c1=S	26.7	i	3.8	-2.7	-12.7
COc1cc(Br)c(-c2sc(Nc3ccccc3)n[n+]2-c2ccc(F)cc2)cc1OC	52.0	i	0.0	6.1	134.9*
COc1ccc(S(=O)(=O)N(C)C[C@@H]2Oc3c(NS(=O)(=O)c4ccc(C)cc4)cccc3C(=O)N([C@H](C)CO)C[C@H]2C)cc1	nt	nt	nt	-3.3	nt
COC(=O)c1ccc(CSc2nc3c(cnn3-c3ccc(C)c(C)c3)c(=O)[nH]2)o1	nt	nt	nt	-1.5	131.9*
O=S(=O)(c1ccc(-c2csc(Nc3ccc(F)cc3)n2)cc1)N1CCCC1	13.8	+	-0.5	12.2	6.5
CCCNC(=O)N[C@@H]1CC[C@@H](CC(=O)NC2CCCCC2)O[C@@H]1CO	nt	nt	nt	-5.3	-2.1
Cc1ccc(S(=O)(=O)N2CCN(c3ccccn3)CC2)cc1	18.1	i	47.8*	9.6	nt
COc1ccc(S(=O)(=O)Nc2ccc3c(c2)CC(=O)N([C@@H](C)CO)C[C@H](C)[C@@H](CN(C)C(=O)Nc2ccc4c(c2)OCO4)O3)cc1	nt	nt	nt	0.8	-7.5
NNC(=O)c1nn(-c2ccc(Cl)cc2)cc1O	22.9	i	1.7	-2.5	113.5*
CCn1c(-c2ccc(-c3ccccc3)cc2)c[nH]c1=S	11.2	i	0.7	-4.4	124.9*
C(=N\c1nccs1)/Nc1nccs1	15.9	i	0.0	3.6	98.1*
COc1ccccc1NC(=O)N1CCCCN2[C@H](CO)[C@H](c3ccc(-c4ccccc4)cc3)[C@@H]2C1	nt	nt	nt	8.0	nt
O=c1oc2cc(OCc3ccc(F)cc3F)ccc2cc1-c1ccccn1	-1.7	i	1.5	2.7	129.5*
C[C@H](CO)N1C[C@H](C)[C@@H](CN(C)Cc2ccc(Oc3ccccc3)cc2)Oc2ccc(NC(=O)Cc3cn(C)c4ccccc34)cc2CC1=O	nt	nt	nt	-19.6	114.2*
CCCNC(=O)[C@H]1[C@H](CO)[C@H]2Cn3c(ccc(-c4cccc(F)c4)c3=O)[C@H]2N1C(=O)CC	nt	nt	nt	3.9	1.0
CCCNC(=O)N1CC2(C1)[C@@H](c1ccccc1)[C@@H](CO)N2CC1CCOCC1	nt	nt	nt	-0.6	nt
CNC(=O)c1ccsc1NC(=O)c1ccc(S(=O)(=O)N2CCCc3ccccc32)cc1	2.6	i	-0.7	-28.5	76.2*
CCOC(=O)CSc1nnc(-c2cccnc2)o1	-11.5	i	0.0	1.9	8.0

Screens as filed in PubChem BioAssay.
